The panel holds about 83,000 compounds, 20% with a hit somewhere; the sample as a whole holds those more often.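 Percent growth is the endpoint: 0 to 100 indicates growth inhibition (40 means 60% inhibition), 0 means no net growth, and negative values indicate cell death.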 Active and inactive are the calls of the source. The calls were made as follows: active = growth percent below 10; inactive = the rest.

This is an account of results in PubChem BioAssay (NCI).

The experiment concerns UACC-62 melanoma. The experiment in a line: NCI-60 one-dose screen, 48 h (100 = growth as untreated, 0 = no growth, -100 = all killed). Conditions: 10 µM unless noted.
In the case of `Clc1ccc([I+]c2ccc(Cl)cc2Cl)c(Cl)c1`, the growth is 12.3% (inactive).

Consider `Cc1ccc(C2=NN(c3ccc(S(N)(=O)=O)cc3)C(c3cn(-c4ccccc4)nc3-c3ccccc3)C2)cc1` (stereo not drawn), for which the growth was 83.5% (inactive).

For `N#CC1=C(N)OC2=C(C(=O)CCC2)C1c1ccco1` (stereo not drawn), the growth was 112% (inactive).

`COC1=CC(c2ccc[nH]2)=N/C1=C\c1[nH]c(C)c(C(=O)CCCCC(=O)Oc2ccc3c(c2)CCC2C3CC[C@]3(C)[C@@H](O)CC[C@@H]23)c1C` (stereo partly drawn): the growth is 57.9% (inactive).

On to `COc1ccc(NC(=O)CSc2nc3ccccc3c(=O)n2Cc2cc(OC)c(OC)c(OC)c2)cc1`, for which the growth was 74.2% (inactive).

As to `Nc1c(C(=O)Nc2c(Cl)cccc2Cl)sc2nc3c(cc12)CCCCC3`, the growth is 29% (inactive).

On to `O=C(CN1CCN(c2cc3c(cc2F)c(=O)c(C(=O)O)cn3C2CC2)CC1)Nc1ccc(C(=O)/C=C/c2ccccc2)cc1`, for which the growth was 35.5% (inactive).

As to `COc1cc(/C=C/C(=O)c2ccc(NC(=O)CN3CCN(c4cc5c(cc4F)c(=O)c(C(=O)O)cn5C4CC4)CC3)cc2)cc(OC)c1OC`, the growth was -23.5% (active).

As for `NC(=O)c1c(NC(=O)c2ccc(OCC3CCCO3)cc2)sc2c1CCCC2` (stereo not drawn), the growth is 85% (inactive).

Take `COc1ccc(/C=C/C(=O)OCC(=O)NNC(=O)c2ccccc2)cc1OC`: the growth is 98.4% (inactive).

`Cc1sc(N=Nc2ccc(N(C)C)cc2)[n+]([O-])c1C`: the growth is 99.2% (inactive).

On to `O=C(/C=C/c1ccccc1)n1c(-c2ccc(Cl)cc2)nc2ccccc21`, for which the growth is -84.7% (active).

Turning to `COC(=O)[C@H]1[C@H](OC)[C@@H](OC(=O)/C=C/c2ccncc2)CC2CN3CCc4c([nH]c5cc(OC)ccc45)[C@@H]3C[C@@H]21` (stereo partly drawn), the growth was 43.8% (inactive).
